Experimental data taken from PubChem BioAssay (EPA / NIEHS).
Results filed as inconclusive are left out. Calls of active or inactive are those of the source. How the source made its calls: active means hit-call score of the fitted dose curve at least 0.9, where 1 is the maximum; inconclusive means response in the unintended direction; inactive means score below 0.9.

Each compound was assayed against human Rho Associated Coiled-coil Containing Protein Kinase 1 (ROCK1), ROCK1 (gene 6093) (UniProt Q13464) (assay: NVS_ENZ_hROCK1: NovaScreen (NVS) Enzymatic Assay for human Rho Associated Coiled-coil Containing Protein Kinase 1 (ROCK1) (AID 2283214)).
Sequence of human Rho Associated Coiled-coil Containing Protein Kinase 1 (ROCK1), ROCK1 (gene 6093) (Q13464 whole entry, looked up): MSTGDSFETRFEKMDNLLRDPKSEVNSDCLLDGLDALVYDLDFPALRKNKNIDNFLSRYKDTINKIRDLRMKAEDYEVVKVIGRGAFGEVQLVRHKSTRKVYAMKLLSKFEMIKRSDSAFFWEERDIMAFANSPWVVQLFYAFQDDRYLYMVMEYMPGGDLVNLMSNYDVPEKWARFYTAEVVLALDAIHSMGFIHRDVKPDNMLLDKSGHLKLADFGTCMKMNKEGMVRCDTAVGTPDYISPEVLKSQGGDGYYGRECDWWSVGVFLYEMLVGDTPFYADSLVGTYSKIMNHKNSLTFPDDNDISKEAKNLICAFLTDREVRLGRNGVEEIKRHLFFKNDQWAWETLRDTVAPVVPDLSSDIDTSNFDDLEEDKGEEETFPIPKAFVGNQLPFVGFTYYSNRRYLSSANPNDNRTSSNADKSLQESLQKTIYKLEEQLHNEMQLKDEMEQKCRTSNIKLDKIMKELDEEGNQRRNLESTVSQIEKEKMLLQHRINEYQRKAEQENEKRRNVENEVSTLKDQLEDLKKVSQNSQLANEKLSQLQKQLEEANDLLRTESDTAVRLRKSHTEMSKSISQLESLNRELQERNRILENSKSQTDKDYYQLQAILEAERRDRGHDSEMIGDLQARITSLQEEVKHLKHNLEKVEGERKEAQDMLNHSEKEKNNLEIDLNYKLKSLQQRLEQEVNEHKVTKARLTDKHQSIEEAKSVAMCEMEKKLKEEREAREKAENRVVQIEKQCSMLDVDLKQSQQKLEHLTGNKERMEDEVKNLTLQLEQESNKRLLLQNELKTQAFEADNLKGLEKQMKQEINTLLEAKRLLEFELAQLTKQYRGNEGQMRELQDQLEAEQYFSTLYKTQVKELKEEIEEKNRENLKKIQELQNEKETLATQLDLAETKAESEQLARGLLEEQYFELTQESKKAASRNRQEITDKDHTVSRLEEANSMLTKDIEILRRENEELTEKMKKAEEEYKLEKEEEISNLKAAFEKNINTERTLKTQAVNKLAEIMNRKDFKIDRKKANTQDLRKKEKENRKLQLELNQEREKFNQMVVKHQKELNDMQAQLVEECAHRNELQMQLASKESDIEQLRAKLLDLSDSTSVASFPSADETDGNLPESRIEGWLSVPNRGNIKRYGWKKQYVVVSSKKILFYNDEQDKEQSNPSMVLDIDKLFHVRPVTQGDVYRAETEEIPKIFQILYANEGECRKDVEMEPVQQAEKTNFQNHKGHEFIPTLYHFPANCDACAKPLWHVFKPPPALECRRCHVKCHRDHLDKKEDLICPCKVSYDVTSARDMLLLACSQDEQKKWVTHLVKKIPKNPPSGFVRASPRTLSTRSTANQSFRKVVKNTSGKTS
Outline: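 Cell-free recombinant human ROCK1 activity assay; fluorescent substrate and product separated by electrophoretic mobility shift, read 1 h after dosing. Screened in duplicate at 25 uM; loss of signal versus DMSO baseline scored as inhibition.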
`CCCCCCCCOC(=O)c1ccc(C(=O)OCCCCCCCC)c(C(=O)OCCCCCCCC)c1` was tested, and the outcome was “inactive”. With `CCC12COCN1COC2` the outcome was “inactive”. In the case of `CCCCCCCCCCCCCN1CC(C)OC(C)C1` (configuration not stated), the outcome is reported as “inactive”. `ClC1=C(Cl)C2(Cl)C3C(Cl)C=CC3C1(Cl)C2(Cl)Cl` (configuration not stated) was tested, and the outcome was “inactive”. With `CS(=O)(=O)NC(=O)c1cc(Oc2ccc(C(F)(F)F)cc2Cl)ccc1[N+](=O)[O-]` the outcome was “inactive”.

The compounds below were run against human Protein Tyrosine Phosphatase Receptor Type M (PTPRM), PTPRM (gene 5797) (UniProt P28827) (assay: NVS_ENZ_hPTPRM: NovaScreen (NVS) Enzymatic Assay for human Protein Tyrosine Phosphatase Receptor Type M (PTPRM) (AID 2283215)).
Sequence of human Protein Tyrosine Phosphatase Receptor Type M (PTPRM), PTPRM (gene 5797) (P28827 whole entry, looked up): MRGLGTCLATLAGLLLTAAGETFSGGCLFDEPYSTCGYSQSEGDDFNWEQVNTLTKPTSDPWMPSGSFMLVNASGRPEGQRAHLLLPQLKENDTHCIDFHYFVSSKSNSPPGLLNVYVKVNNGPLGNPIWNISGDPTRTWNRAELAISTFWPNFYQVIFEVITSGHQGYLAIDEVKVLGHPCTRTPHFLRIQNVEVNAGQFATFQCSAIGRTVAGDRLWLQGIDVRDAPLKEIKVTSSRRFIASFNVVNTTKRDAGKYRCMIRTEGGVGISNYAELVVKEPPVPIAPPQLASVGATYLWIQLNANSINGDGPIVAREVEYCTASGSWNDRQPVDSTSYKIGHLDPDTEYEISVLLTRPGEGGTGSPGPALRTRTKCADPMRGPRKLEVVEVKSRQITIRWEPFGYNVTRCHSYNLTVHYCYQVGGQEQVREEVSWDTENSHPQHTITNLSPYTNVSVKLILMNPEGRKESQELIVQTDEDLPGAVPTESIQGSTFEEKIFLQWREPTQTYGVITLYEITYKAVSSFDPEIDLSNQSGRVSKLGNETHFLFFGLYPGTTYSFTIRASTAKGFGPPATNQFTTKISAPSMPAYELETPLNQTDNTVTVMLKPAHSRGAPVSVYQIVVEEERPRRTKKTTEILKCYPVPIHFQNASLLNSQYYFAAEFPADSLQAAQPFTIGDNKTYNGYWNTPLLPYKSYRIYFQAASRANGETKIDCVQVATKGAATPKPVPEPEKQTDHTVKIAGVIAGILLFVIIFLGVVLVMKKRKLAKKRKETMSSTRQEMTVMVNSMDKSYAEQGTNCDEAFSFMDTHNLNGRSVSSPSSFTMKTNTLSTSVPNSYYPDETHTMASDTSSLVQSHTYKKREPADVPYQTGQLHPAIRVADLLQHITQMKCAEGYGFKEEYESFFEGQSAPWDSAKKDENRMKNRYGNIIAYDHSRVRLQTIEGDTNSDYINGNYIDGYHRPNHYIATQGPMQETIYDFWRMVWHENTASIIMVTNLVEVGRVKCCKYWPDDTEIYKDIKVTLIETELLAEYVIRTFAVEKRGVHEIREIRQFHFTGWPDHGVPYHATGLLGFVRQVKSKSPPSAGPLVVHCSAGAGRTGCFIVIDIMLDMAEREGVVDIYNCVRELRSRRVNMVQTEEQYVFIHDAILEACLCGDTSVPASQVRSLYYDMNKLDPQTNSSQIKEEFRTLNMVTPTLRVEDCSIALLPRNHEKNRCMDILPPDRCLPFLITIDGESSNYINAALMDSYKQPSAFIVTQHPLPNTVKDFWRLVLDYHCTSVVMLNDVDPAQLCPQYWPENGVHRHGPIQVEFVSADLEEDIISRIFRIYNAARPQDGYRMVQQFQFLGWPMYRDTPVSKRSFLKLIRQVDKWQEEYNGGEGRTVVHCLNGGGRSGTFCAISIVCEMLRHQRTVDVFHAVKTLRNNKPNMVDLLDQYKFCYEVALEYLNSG
Outline: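 Cell-free recombinant PTPRM with fluorogenic substrate; product separated from substrate by electrophoretic mobility shift and read by fluorescence, 1.33 h after dosing. Primary screen single concentration (25 uM) in duplicate; actives retested in concentration series; loss of signal versus DMSO.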
`O=C(O)C1C2CCC(O2)C1C(=O)O` (configuration not stated) was tested, and the outcome was “inactive”. `CCCSC(=O)N(CCC)CCC` was tested, and the outcome was “inactive”. `O=C(Oc1ccc(Br)cc1)N1CCN2CCC1CC2` was tested, and the outcome was “inactive”.

What follows are compounds tested against human Sirtuin 1 (SIRT1), SIRT1 (gene 23411) (UniProt Q96EB6) (assay: NVS_ENZ_hSIRT1: NovaScreen (NVS) Enzymatic Assay for human Sirtuin 1 (SIRT1) (AID 2283219)).
Sequence of human Sirtuin 1 (SIRT1), SIRT1 (gene 23411) (Q96EB6 whole entry, looked up): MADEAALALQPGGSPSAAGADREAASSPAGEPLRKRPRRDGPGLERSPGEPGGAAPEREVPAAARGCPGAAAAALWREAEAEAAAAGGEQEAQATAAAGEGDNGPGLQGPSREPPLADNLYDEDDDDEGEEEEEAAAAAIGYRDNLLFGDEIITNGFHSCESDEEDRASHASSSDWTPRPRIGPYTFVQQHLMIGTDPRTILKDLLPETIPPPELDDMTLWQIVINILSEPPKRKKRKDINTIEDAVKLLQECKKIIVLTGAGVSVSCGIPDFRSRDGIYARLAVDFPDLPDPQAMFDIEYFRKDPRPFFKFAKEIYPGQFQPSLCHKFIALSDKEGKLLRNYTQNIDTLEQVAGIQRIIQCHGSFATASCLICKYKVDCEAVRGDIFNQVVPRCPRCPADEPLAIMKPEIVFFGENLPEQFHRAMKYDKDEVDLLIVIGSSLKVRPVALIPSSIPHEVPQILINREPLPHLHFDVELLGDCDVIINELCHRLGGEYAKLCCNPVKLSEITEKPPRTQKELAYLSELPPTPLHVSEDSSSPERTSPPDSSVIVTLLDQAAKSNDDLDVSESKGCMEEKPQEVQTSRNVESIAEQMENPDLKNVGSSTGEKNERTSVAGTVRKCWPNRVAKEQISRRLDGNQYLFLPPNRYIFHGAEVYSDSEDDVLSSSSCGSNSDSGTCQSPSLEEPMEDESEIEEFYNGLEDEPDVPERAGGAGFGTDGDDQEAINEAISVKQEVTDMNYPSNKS
Outline: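 Cell-free recombinant SIRT1 with a fluorescent substrate; substrate and product separated by electrophoretic mobility shift and read by fluorescence intensity, 1 h after dosing. Primary screen at 25 uM in duplicate; hits re-run in concentration-response up to 50 uM, relative to DMSO.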
For `Clc1ccc(Cl)c(Cl)c1`, the outcome was “inactive”. `CCC[CH2][Sn]([Cl])([CH2]CCC)[CH2]CCC` was tested, and the AC50 was 7.38 µM (active). With `Cc1ccc(N)c(N)c1` the outcome was “inactive”.

What follows are compounds tested against human Sirtuin 3 (SIRT3), SIRT3 (gene 23410) (UniProt Q9NTG7) (assay: NVS_ENZ_hSIRT3: NovaScreen (NVS) Enzymatic Assay for human Sirtuin 3 (SIRT3) (AID 2283222)).
Sequence of human Sirtuin 3 (SIRT3), SIRT3 (gene 23410) (Q9NTG7 whole entry, looked up): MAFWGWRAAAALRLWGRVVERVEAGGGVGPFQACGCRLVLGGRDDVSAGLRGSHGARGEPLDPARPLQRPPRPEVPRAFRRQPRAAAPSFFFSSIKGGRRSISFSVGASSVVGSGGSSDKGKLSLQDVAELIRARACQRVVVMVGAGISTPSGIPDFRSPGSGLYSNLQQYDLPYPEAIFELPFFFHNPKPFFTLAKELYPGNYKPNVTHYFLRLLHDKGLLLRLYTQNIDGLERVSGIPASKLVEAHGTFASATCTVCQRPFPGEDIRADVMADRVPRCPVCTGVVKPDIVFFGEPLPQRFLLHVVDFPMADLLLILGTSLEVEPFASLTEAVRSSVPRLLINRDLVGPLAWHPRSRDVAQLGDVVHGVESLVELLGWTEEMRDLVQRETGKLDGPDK
Outline: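 Cell-free enzyme assay with recombinant protein and fluorescent substrate, product separated by electrophoretic mobility shift; read 1 hour after dosing. Screened in duplicate at 25 uM, then singleton concentration-response up to 50 uM; loss of signal versus DMSO.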
In the case of `CCCCC(CC)COC(=O)c1ccc(C(=O)OCC(CC)CCCC)c(C(=O)OCC(CC)CCCC)c1` (configuration not stated), the outcome is reported as “inactive”. With `ClCCOCCCl` the outcome was “inactive”. With `O=C(Oc1ccc(Br)cc1)N1CCN2CCC1CC2` the outcome was “inactive”.

Each compound was assayed against human SRC Proto-Oncogene, Non-receptor Tyrosine Kinase (SRC), SRC (gene 6714) (UniProt P12931) (assay: NVS_ENZ_hSRC: NovaScreen (NVS) Enzymatic Assay for human SRC Proto-Oncogene, Non-receptor Tyrosine Kinase (SRC) (AID 2283223)).
Sequence of human SRC Proto-Oncogene, Non-receptor Tyrosine Kinase (SRC), SRC (gene 6714) (P12931 whole entry, looked up): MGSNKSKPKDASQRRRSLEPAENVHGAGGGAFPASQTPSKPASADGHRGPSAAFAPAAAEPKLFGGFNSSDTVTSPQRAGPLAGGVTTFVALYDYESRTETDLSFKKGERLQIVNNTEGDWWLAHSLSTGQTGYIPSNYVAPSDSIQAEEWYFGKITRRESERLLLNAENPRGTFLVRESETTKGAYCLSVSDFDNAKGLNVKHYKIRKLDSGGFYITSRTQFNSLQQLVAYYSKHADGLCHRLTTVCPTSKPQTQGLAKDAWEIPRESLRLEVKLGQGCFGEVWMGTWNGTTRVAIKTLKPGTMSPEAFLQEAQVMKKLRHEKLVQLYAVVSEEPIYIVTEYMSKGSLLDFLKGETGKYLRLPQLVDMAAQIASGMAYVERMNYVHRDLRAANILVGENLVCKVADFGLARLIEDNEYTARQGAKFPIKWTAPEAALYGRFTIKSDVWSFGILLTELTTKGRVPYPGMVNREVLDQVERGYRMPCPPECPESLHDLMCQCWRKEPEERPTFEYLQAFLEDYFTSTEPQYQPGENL
Outline: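 Cell-free kinase activity assay with fluorescent substrate, product separated by electrophoretic mobility shift, read 1 h after dosing. Duplicate single point at 25 uM, then concentration-response up to 50 uM; loss of signal versus DMSO.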
`CC(C)(C)C(O)(CCc1ccc(Cl)cc1)Cn1cncn1` (configuration not stated) was tested, and the outcome was “inactive”. `ClCCOCCCl` was tested, and the outcome was “inactive”. `Cc1ccc(N)c(N)c1` was tested, and the outcome was “inactive”.

Each compound was assayed against human Tyrosine Protein Kinase Receptor Tie-2 (Tie2), TEK (gene 7010) (UniProt Q02763) (assay: NVS_ENZ_hTie2: NovaScreen (NVS) Enzymatic Assay for human Tyrosine Protein Kinase Receptor Tie-2 (Tie2) (AID 2283225)).
Description: NVS_ENZ_hTie2 is a biochemical, single-readout assay that uses extracted gene-proteins in a cell-free assay. Measurements were taken 1 hour after chemical dosing in a 384-well plate.NVS_ENZ_hTie2 is one of one assay component(s) measured or calculated from the NVS_ENZ_hTie2 assay. It is designed to make measurements of enzyme activity, a form of enzyme reporter, as detected with fluorescence intensity signals by Fluorescence and electrophoretic mobility shift technology.Data from the assay component NVS_ENZ_hTie2 was analyzed into 1 assay endpoint. This assay endpoint, NVS_ENZ_hTie2, was analyzed in the positive analysis fitting direction relative to DMSO as the negative control and baseline of activity. Using a type of enzyme reporter, loss-of-signal activity can be used to understand changes in the enzymatic activity as they relate to the gene TEK. Furthermore, this assay endpoint can be referred to as a primary readout, because this assay has produced multiple assay endpoints where this one serves a enzymatic activity function. To generalize the intended target to other relatable targets, this assay endpoint is annotated to the kinase intended target family, where the subfamily is receptor tyrosine kinase.
Binding assays used specific radioligands (tritiated, iodinated) with non-radioactive competitive displacement ligands in agonist or antagonist protocols (as indicated) and various reference compounds and inhibitors to titrate specific binding to receptors and transporters. Most enzyme assays (CYPs, kinases, phosphatases, proteases, HDACs) used recombinant protein and specific substrates (fluorescence mostly, some colorimetric and radioactive) and inhibitors, followed by a biochemical separation of substrate and product. All assays for the biochemical HTS were initially run in duplicate at a single concentration (10 uM for CYP450 assays and 25 uM for all others). Assay-chemical combinations meeting a pre-defined threshold (e.g., 30% inhibition and other criteria defined below) were then run in singleton concentration-response format with maximum concentration of 20 uM for CYPs and 50 uM for all others. Each assay was run with positive and negative controls, and concurrent controls on every plate. The follow-up (secondary) screen tested active chemical-pairs in concentration series, as well as a few additional assays not tested in the primary screen, some selected negative inactives, and several cases re-run in the concentration series for confirmatory purposes.
With `CCCCC(CC)COC(=O)c1ccc(C(=O)OCC(CC)CCCC)c(C(=O)OCC(CC)CCCC)c1` (configuration not stated) the outcome was “inactive”. With `CC(C)(C)C(O)(CCc1ccc(Cl)cc1)Cn1cncn1` (configuration not stated) the outcome was “inactive”. With `O=C(Oc1ccc(Br)cc1)N1CCN2CCC1CC2` the outcome was “inactive”.

These compounds were tested against rabbit Imidazoline 2 Central (I2C), CKB (gene 100009085) (UniProt P00567) (assay: NVS_ENZ_rabI2C: NovaScreen (NVS) Enzymatic Assay for rabbit Imidazoline 2 Central (I2C) (AID 2283228)).
Sequence of rabbit Imidazoline 2 Central (I2C), CKB (gene 100009085) (P00567 whole entry, looked up): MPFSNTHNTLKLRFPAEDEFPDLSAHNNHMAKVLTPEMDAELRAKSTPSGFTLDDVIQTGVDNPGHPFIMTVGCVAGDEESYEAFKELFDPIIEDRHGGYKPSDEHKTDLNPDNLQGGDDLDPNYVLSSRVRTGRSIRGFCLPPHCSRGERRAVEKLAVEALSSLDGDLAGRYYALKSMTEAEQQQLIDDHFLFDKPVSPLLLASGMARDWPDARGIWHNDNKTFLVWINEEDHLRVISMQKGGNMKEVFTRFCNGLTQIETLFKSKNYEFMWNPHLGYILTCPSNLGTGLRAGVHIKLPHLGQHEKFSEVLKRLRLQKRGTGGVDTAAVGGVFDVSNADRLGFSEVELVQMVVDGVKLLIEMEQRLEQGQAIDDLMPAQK
Outline: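 Rabbit brain membranes, cell-free; readout by filter-based scintillation counting 1.5 hours after dosing, loss of signal vs DMSO. Initial duplicate test at 25 uM, then concentration-response with 50 uM top concentration.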
`CN(C)C(=O)Nc1ccc(Cl)cc1` was tested, and the outcome was “inactive”. In the case of `Nc1ccc(N=Nc2ccccc2)cc1`, the outcome is reported as “inactive”. In the case of `Nc1ccc([N+](=O)[O-])cc1`, the outcome is reported as “inactive”. In the case of `CCOC(=O)[C@]1(c2ccccc2)Oc2ccccc2[C@@H]1N`, the AC50 is reported as 4.37 µM (active). `Cc1ccc(N)c(N)c1` was tested, and the outcome was “inactive”. For `O=C(N[C@H](c1ccccc1)[C@@H]1CN2CCC1CC2)c1c(Cl)ccc(C(F)(F)F)c1Cl`, the outcome was “inactive”. With `CC(C)(O)c1cnn2c(-c3ccc(F)c(-c4c(F)cccc4C#N)c3)cnc2n1` the AC50 was 0.362 µM (active).
